Only some compounds are listed: those with a hit (about 9.4% of all), similar ones and a draw of the others.
Pf growth 96h: P. falciparum growth inhibition at 96 hour, primary screen for plastid delayed-death inhibitors | P. falciparum luciferase reporter growth, 96 h | Potency, µM (top dose mostly 28.7 µM), for inactives: at the top dose activity change, negative = inhibition, actives largely listed as inhibitors | 320,000 compounds, 6.9% hits; further: on the % scale 0 is the no-effect control and ±100 the full control effect
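P. falciparum expressing integrated firefly luciferase grown in erythrocytes (2% hematocrit, 0.05% parasitemia final) with compounds for 96 hours at 37 C, 5% CO2. Growth inhibition read as loss of luminescence after adding luciferase detection reagent.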
Pf growth 48h: inhibits P. falciparum growth in the first generation, 48 h; P. falciparum luciferase growth in erythrocytes, 48 h; Potency, µM (series often up to 28.7 µM), inactives show at the highest dose activity change, negative = inhibition, usual class: inhibitors; 310,000 compounds, 5.9% hits; AID 504832; further: on the % scale 0 is the no-effect control and ±100 the full control effect
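Parasite viability was followed by luminescence of a genomically integrated firefly luciferase. Cultures held 0.1% parasitemia at 2% hematocrit (final), incubated under 5% CO2 at 37 C.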
AMA1-RON2 inh: inhibitors of Plasmodium falciparum AMA1-RON2 interaction; AID 720542; 360,000 compounds, 0.2% hits; Potency, µM (doses to about 58.2 µM), for the others: top-dose activity change, negative = inhibition, actives largely listed as inhibitors; AlphaScreen AMA1-biotinylated RON2 peptide binding;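 further: 0% = vehicle wells and -100% = peptide control; nearly all actives have a fitted effect of over 45% in size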
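AMA1 (3D7) with his tag at 25 nM final met compounds first, then biotinylated RON2 peptide at 25 nM; detection used donor plus acceptor beads, 10 µg/mL apiece, read by AlphaScreen after 30 min at room temperature.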
SARS PLP yeast: inhibitors of SARS-CoV papain-like protease in yeast. Potency, µM (top dose mostly 32.9 µM), for inactives: at the highest dose activity, positive = growth rescue, hits mostly activators. S. cerevisiae expressing SARS-CoV PLpro, growth rescue. 330,000 compounds, 0.19% hits. AID 485353; calls by dose curve; further: 0% is about no effect; nearly all actives have a fitted effect of over 55% in size
Numbers without * were called inactive; ? = inconclusive; . = no result shown; [ ] = dose if it differs, or a comment. Unless noted, the call rests on the fitted dose curve; in most records, active means well fitted curve in the direction sought with a large enough effect; inconclusive means small, poorly fitted or top-dose-only effect, or another doubt; inactive means no such curve, though single readings can be large; an effect the other way counts as inactive or inconclusive. Potency means the concentration at half of the fitted maximal effect.

SMILES	Pf growth 96h	Pf growth 48h	AMA1-RON2 inh	SARS PLP yeast
Cc1c(C(=O)NCc2ccc3c(c2)OCO3)sc(=O)n1Cc1ccc(S(=O)(=O)N(C)C)cc1	.	.	9%	.
CCOC(=O)c1sc2nc(C)nc(NCc3ccc(F)cc3)c2c1C	?	?	13%	-5%
COc1ccccc1C(=O)NCC(=O)NC(C)c1ccc(-n2ccnc2)cc1 (stereo not drawn)	?	-18%	-4%	5%
COc1ccc(N2CCN(C(=O)COC(=O)COc3ccc(C#N)cc3)CC2)cc1	18%	0%	9%	-1%
Cn1c(=O)c(=O)n(C)c2cc(S(=O)(=O)CCC(=O)Nc3cccc(C(F)(F)F)c3)ccc21	10µM*	10%	-2%	-6%
O=C1/C(=C/c2ccco2)CCc2ccccc21	?	338%	-17%	-1%
O=C(CN1CCN(c2ccccc2O)CC1)NC(=O)NC1CCCC1	?	?	-7%	0%
Cc1cc2nc3c(c(=O)n2[nH]1)CCCC3	6%	12µM*	2%	6%
Cc1c(C(=O)NCc2cccnc2)oc2ccc(S(=O)(=O)N3CCCC(C)C3)cc12 (stereo not drawn)	5.9µM*	?	14%	.
CCN(CC)C(=O)c1nc[nH]c1C(=O)N(CC)CC	33%	-4%	-1%	-3%
CC(=O)c1cccc(Nc2nc(-c3sc(C)nc3C)cs2)c1	362%	-20%	2%	-7%
CS(=O)(=O)N1CC2CCCN2c2cc(C(F)(F)F)ccc21 (stereo not drawn)	?	?	3%	0%
Cc1cc(N2CCCC2)ccc1/C=C1/C(=O)N(C)C(=S)N1C	7%	0%	?	0%
CCN(CC)S(=O)(=O)c1ccc2c(c1)nc(SCC(=O)N1CCOCC1)n2-c1ccccc1OC	12µM*	?	-7%	-2%
CCc1cc(-c2n[nH]c(C)c2-c2nc(C)cs2)c(O)cc1OC	-17%	?	47%	-1%
Cc1ccc(C)c(NC(=O)CCc2nnc3ccc(N4CCCC4)nn23)c1	?	0%	-4%	3%
Cc1cc(N2CCN(c3ccc(F)cc3)CC2)nc2cc(O)ccc12	7.4µM*	.	?	-1%
COc1ccc(Cl)cc1NC(=O)CSC1=NN2CCCC(=O)N=C2S1	11%	-28%	-13%	-3%
Cc1cccc(C(=O)N2CCC(Cc3ccccc3)CC2)c1[N+](=O)[O-]	0.93µM*	-1%	-6%	11%
CCCCCNS(=O)(=O)c1cc(C)ccc1OC	12µM*	-11%	19%	-1%
CCOC(=O)[C@H]1[C@H]2COc3ccc(OC)cc3[C@@H]2N2C(=O)CN(CCc3c[nH]c4ccccc34)C(=O)[C@@]12C	?	13µM*	-18%	-8%
CCOc1ccc2c(c1)-c1c(ssc1=S)C(C)(C)N2	?	.	19µM*	-28%
Nc1ccccc1-c1ccc(Cl)cc1	.	.	-10%	.
COc1ccccc1N1C(=O)CC(N2CCc3ccccc32)C1=O (stereo not drawn)	2%	?	-9%	6%
Cc1cc2c(cc1C)[n+](C)cn2CC(O)COCc1ccccc1 (stereo not drawn)	?	-11%	-8%	0%
SMILES	Pf growth 96h	Pf growth 48h	AMA1-RON2 inh	SARS PLP yeast
Cc1ccc(NC(=O)CSc2nnc([C@@H](N)Cc3c[nH]c4ccccc34)o2)c(C)c1	9.3µM*	?	9%	1%
O=C(Nc1cccc(-c2csc(Nc3ccc(Cl)cc3)n2)c1)c1ccccc1	?	?	-14%	-5%
CC1(C)CC2CC(C)(CN2C(=O)COC(=O)c2cccnc2Cl)C1 (stereo not drawn)	.	.	11%	-5%
CCc1ccc(C(=O)COC(=O)CNC(=O)c2ccc(N3C(=O)c4ccccc4C3=O)cc2)cc1	15µM*	36%	19%	4%
COc1ccc(NC2CCCN(C(=O)c3ccc4[nH]c(C)c(C)c4c3)C2)cc1 (stereo not drawn)	13µM*	?	-14%	-1%
Cc1cc(N2CCN(C)CC2)nc2ccc(NC(=S)NCCCN3CCc4ccccc4C3)cc12	24%	?	-15%	-2%
CCS(=O)(=O)N1Cc2cc(C(=O)N(C)C)nc(-c3cccc(-c4ccc(F)cc4)c3)c2[C@H]1CCO	.	.	7%	.
O=C(CN(c1cccc(Cl)c1)S(=O)(=O)c1ccc(Cl)cc1)N1CCc2ccccc2C1	62%	12µM*	0%	-2%
COC1OC2COC(c3ccccc3)OC2C(O)C1N (stereo not drawn)	.	.	-1%	.
